# The whole screen tested about 310,000 compounds, of which about 14,000 (4.5%) showed an effect of 50% or more. The effect is printed as a negative number. What follows is part of a selection rich in strong results, with near analogues and random picks from the rest.
# Target: human ether-à-go-go-related gene (hERG) potassium channel (human, UniProt Q12809)
# Test: primary screen, population patch clamp on CHO cells stably expressing hERG; higher = less effect of the substance
# 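Further: peak tail current of the secondary pulse compared with the same well before compound.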
# human ether-à-go-go-related gene (hERG) potassium channel, sequence (Q12809 whole entry, looked up): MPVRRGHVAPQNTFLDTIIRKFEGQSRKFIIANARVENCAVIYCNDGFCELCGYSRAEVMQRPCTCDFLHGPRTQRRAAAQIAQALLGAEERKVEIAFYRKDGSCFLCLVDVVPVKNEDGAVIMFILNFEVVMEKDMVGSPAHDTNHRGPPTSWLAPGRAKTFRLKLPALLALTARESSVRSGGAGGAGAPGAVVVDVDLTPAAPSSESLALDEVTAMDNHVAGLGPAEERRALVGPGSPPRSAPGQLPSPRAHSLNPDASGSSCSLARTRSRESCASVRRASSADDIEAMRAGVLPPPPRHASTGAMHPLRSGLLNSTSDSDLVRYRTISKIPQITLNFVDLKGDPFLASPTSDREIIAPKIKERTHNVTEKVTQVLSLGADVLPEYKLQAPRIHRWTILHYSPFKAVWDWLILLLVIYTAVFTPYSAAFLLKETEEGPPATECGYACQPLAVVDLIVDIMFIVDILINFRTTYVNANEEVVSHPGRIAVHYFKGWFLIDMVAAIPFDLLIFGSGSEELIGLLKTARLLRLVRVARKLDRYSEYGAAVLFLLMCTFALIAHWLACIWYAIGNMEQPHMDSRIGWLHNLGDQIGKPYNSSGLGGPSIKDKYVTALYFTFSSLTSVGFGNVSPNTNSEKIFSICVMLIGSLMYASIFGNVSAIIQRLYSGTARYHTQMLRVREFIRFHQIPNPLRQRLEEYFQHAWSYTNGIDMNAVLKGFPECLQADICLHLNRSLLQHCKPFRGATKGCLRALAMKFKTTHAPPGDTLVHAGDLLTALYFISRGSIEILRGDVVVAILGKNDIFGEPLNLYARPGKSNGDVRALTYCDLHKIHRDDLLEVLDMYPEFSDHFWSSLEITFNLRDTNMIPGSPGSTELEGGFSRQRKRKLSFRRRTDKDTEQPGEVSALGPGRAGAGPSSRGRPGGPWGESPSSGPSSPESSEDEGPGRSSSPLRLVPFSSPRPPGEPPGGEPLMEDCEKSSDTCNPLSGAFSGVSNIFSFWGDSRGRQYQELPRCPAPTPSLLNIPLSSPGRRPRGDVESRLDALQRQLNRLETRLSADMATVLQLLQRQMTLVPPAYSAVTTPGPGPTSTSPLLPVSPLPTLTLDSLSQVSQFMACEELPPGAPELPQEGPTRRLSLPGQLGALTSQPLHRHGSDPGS
row,Structure (SMILES),"hERG current change (%, negative = inhibition) at 10uM [%]"
1,O=[N+]([O-])c1ccccc1/C=C/CN1CCCCC1CO (centres unmarked),5.49
2,Cc1ccc2[nH]c(=O)c(CNS(=O)(=O)c3ccccc3)c(-c3ccccc3)c2c1,16.2
3,O=C(CSc1nnc(-c2ccco2)n1Cc1ccccc1)OC1CCCCC1,-92.1
4,CC1(C(=O)N2CCOCC2)CCCCC1,11.6
5,N#Cc1cnc(Nc2ccc(F)cc2)nc1N,-2.18
6,C[N+]1(C)CCC(OC(=O)C(c2ccccc2)c2ccccc2)CC1.[I-],1.2
7,Cc1ccc(SCn2nnc3ccccc3c2=O)c(C)c1,-33.8
8,O=C(c1cc2c(=O)oc3ccccc3c2s1)N1CCOCC1,-0.51
9,COc1ccc2cc3cc(C(=O)NCCN4CCN(Cc5ccccc5)CC4)oc3nc2c1,-71.8
10,CC(=O)NC(=O)NC1CSCC1OC(C)=O (centres unmarked),15.8
11,Cc1ccc(-n2c(N)cc(=O)nc2SCC(=O)N2CCN(c3ccccc3)CC2)cc1,-0.877
12,N#C/C(=N\Nc1cccc(C(F)(F)F)c1)C(=O)c1ccsc1,11.3
13,Cc1ccc(S(=O)(=O)N(CC(=O)Nc2cccnc2)c2cccc(Br)c2)cc1,-11.5
14,Cc1nn(C)cc1CN1CCCC(C(=O)c2ccc(-c3ccccc3)cc2)C1 (centres unmarked),-45.4
15,O=C(Cc1ccc(Cl)cc1Cl)Nc1cccc(S(=O)(=O)Nc2ccccc2F)c1,-1.71
16,CCOc1ccccc1N(C(=O)c1snc(C(N)=O)c1N)C(C(=O)NCCC(C)C)c1ccco1 (centres unmarked),-22.2
17,C=CCn1c(O)c(C(C)=Nc2cccc(C(=O)O)c2)c(=O)[nH]c1=O,1.4
18,C[n+]1c(-c2ccccc2)cc(CCCCc2cc(-c3ccccc3)[n+](C)c(-c3ccccc3)c2)cc1-c1ccccc1.[O-][Cl+3]([O-])([O-])[O-],-30.6
19,COc1cccc(C(=O)NNC(=O)C2CCCO2)c1 (centres unmarked),15.3
20,COc1ccc(C(=O)Nc2nc(N)n(-c3ccccc3)n2)cc1,-11.4
21,CCCN1CCC(N2CCN(c3ccc([N+](=O)[O-])cc3)CC2)CC1,-74.3
22,CN1CCN(C(=O)CSc2nc(-c3ccco3)cc(C(F)(F)F)n2)CC1,15.3

row,Structure (SMILES),"hERG current change (%, negative = inhibition) at 10uM [%]"
1,NS(=O)(=O)c1ccc(NC(=O)c2cc(-c3cc(Cl)ccc3O)n[nH]2)cc1,15.7
2,CCCC(CCC(=O)Nc1ccn(-c2ccccc2)n1)C(=O)O (centres unmarked),4.5
3,CC(=C1C(=O)c2ccccc2C1=O)N1CCN(c2ccccn2)CC1,-28.3
4,O=C(OCC(=O)N1CCN(C(=O)c2ccco2)CC1)c1cc(S(=O)(=O)Nc2ccc(Cl)cc2)ccc1O,-64.6
5,Cc1ccc(S(=O)(=O)N2CCN(CC(=O)N/N=C/c3ccco3)CC2)cc1,-33
6,COc1ccc2c(C(=O)CN(C)C3CCCCC3)c[nH]c2c1,9.09
7,COc1ccccc1CC(=O)N1CCCC(CCC(=O)NCc2ccccc2F)C1 (centres unmarked),2.97
8,Cc1ccc(-n2cc(CNC(C)c3cnn(C)c3C)c(-c3ccc(F)cc3)n2)cc1 (centres unmarked),-30.7
9,COc1ccc(-c2cn(-c3ccc(Br)cc3)c3[n+]2CCS3)cc1.[Br-],-66.7
10,CCc1ccc(NC(=O)COC(=O)CCCC2=NS(=O)(=O)c3ccccc3N2)cc1,-1.3
11,COc1ccc(CNC(=O)C/C(C)=N/NC(=O)c2ccc(OC)cc2OC)cc1,-10.5
12,CC(=O)Nc1ccc(N(C(=O)CNC(=O)c2cccs2)C(C(=O)NCC2CCCO2)c2ccccc2)cc1 (centres unmarked),13.2
13,OCCSc1nc(-c2ccccc2)nc2c1CCC2,-12
14,O=C(O)C(=O)O.OC1CCCN(CC(O)COC(c2ccc(F)cc2)c2ccc(F)cc2)C1 (centres unmarked),-57.6
15,COc1ccc(CNC(=O)CC23CC4CC(CC(C4)C2)C3)cc1,20.4
16,O=C(CN1CCN(c2ccc(F)cc2)CC1)Nc1ccc(S(=O)(=O)N2CCOCC2)cc1,0.845
17,CC(C)Nc1nc(SC(C)C(=O)Nc2ccccc2)nc(N(C)C)n1 (centres unmarked),-51.4
18,Cc1[nH]c2ccccc2c1/C=N/NC(N)=S,2.1
19,COc1cccc(-c2cc(C(=O)NC3CCCC3)c3ccccc3n2)c1,-36.8
20,CCCCC(c1nnnn1C1CCCC1)N1CCN(C(=O)c2ccco2)CC1.Cl (centres unmarked),-47
21,CCCn1ncc(CN2CCC(CO)(Cc3ccc(OC)cc3)CC2)c1C,-41.9
22,CC(Oc1ccc([N+](=O)[O-])cc1)C(=O)NCC1CCCO1 (centres unmarked),-7.02

# — publication PMC4336329 (PLoS ONE, 2015)
